This is a sample that favours compounds with a hit; in the whole collection about 11% have one here.
ALDH1A1 inh: blocks purified human ALDH1A1 activity | 220,000 compounds, 7.3% hits | Purified ALDH1A1, NADH fluorescence, propionaldehyde substrate | Potency, µM (series often up to 75.3 µM), actives largely listed as inhibitors | P00352 | AID 1030
HPGD block: blocks human HPGD enzyme activity; P15428; purified HPGD, NADH fluorescence kinetic, PGE2 substrate; Potency, µM, most hits filed as inhibitors; 150,000 compounds, 4.3% hits; AID 894
Target sequence (P15428 whole entry, looked up): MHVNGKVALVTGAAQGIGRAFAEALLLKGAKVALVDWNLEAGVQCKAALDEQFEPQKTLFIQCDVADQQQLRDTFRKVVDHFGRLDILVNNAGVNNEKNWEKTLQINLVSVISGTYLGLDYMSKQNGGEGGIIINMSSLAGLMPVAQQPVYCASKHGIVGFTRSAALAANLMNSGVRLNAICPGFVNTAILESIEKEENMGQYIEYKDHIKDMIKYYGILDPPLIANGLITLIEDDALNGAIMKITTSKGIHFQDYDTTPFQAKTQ
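NADH formation kinetics: reaction with 30 uM PGE2 and 1 mM NAD+ (final), 20 nM enzyme, Tris-HCl pH 8 with Tween 20, after 15 min compound preincubation at room temperature. Fluorescence change, last versus first of five reads.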
PNC assembly inh: blocks assembly of the perinucleolar compartment; PC3M PTB-GFP, PNC prevalence imaging, 16 h; active compounds read low; activity change (PNC), negative = inhibition, % at 10 µM; 140,000 compounds, 3.1% hits; AID 2417;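 active = readout at or below -70, meaning at least 70% loss of cells showing the perinucleolar compartment, a nuclear body marking cancer cells; inconclusive = readout between -30 and a set limit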
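Read-out is percentage of cells bearing a perinucleolar compartment, from automated 20x imaging of fixed, Hoechst-stained PC3M PTB-GFP cells. Cells were seeded 4 h, then exposed 16 h to compound (23 nl of library stock) in duplicate plates.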
Large screens that a line does not name were inactive. Unless noted, calls come from the whole dose curve; as a rule, active = well fitted inhibition curve with a large enough effect (not every such curve was filed as active); inconclusive = small, poorly fitted or top-dose-only effect, or another doubt; inactive = no such curve, though single readings can be large or run the other way.

CC(=O)c1ccc(NC(=O)COc2ccc3c(c2)OCO3)cc1	none (no result: HPGD block, PNC assembly inh)
Cc1ccc(S(=O)(=O)NNC(=O)c2sc3nc(C)cc(C)c3c2-n2cccc2)cc1	ALDH1A1 inh 0.14µM, PNC assembly inh -90
O=C(Nc1ccccc1)N(c1ccccc1)C1C=CS(=O)(=O)C1 (configuration not stated)	none (no result: HPGD block, PNC assembly inh)
N#CCSc1nc2cc(C(=O)N3CCCC3)ccc2c(=O)n1Cc1ccccc1	ALDH1A1 inh 2.82µM
COC(=O)Cn1c(=NC(=O)CN2C(=O)CCC2=O)sc2cc(S(N)(=O)=O)ccc21	none
O=C(Nc1ccccc1)C1=C[C@H](C2CC2)C[C@H](OCCCCO)O1	none (no result: HPGD block, PNC assembly inh)
CN(C)c1ccc(CNC(=O)c2ccc(CNc3c(N4CCCCC4)c(=O)c3=O)cc2)cc1	ALDH1A1 inh 28µM, HPGD block 22µM
CN(CC(=O)OCC(=O)c1c(N)n(C)c(=O)n(C)c1=O)S(=O)(=O)c1ccc(Cl)cc1	none (no result: HPGD block)
CC(=O)c1sc(N2CCOCC2)nc1-c1ccccc1	none (no result: HPGD block, PNC assembly inh)
CCc1ccccc1NC(=O)CN(C)C(=O)CSc1nnc(Nc2ccc(C)cc2)s1	none
Cc1ccc(NC(=S)NCc2ccccn2)cc1	none
CCCC(CCC)=NNC(=O)CN(Cc1ccccc1)S(=O)(=O)c1ccccc1	ALDH1A1 inh 8.9µM
NS(=O)(=O)c1ccc(CCNC(=O)CN2CCCCCC2)cc1	none (no result: HPGD block, PNC assembly inh)
CC(=O)NC(Cc1ccccc1)C(=O)OCC(=O)c1ccc(F)cc1 (configuration not stated)	none
CCOC(=O)CSc1nnc(CNc2ccc(Cl)cc2)n1-c1ccccc1	ALDH1A1 inh 10µM
Cc1ccccc1Nc1cc(=O)oc2ccccc12	ALDH1A1 inh 14µM
Cc1ccc2nc(-c3ccccc3O)c(Nc3ccc4c(c3)OCCO4)n2c1	ALDH1A1 inh inconclusive, HPGD block inconclusive, PNC assembly inh -113
S=C(NCCc1ccccn1)Nc1ccc(Cl)cc1Cl	none (no result: HPGD block, PNC assembly inh)
COC(=O)c1ccc(/C=N/OCC(=O)NC2CCCC(C)C2C)cc1 (configuration not stated)	HPGD block 11.2µM
CC(CC(=O)c1cccs1)CC(=O)c1cccs1	ALDH1A1 inh 7.9µM, HPGD block 13µM
Cc1nc(Cl)c(C(=O)NC(=O)NCc2ccccc2)c(C)c1Cl	none
CCn1nc(C)c(C2C(C#N)=C(N)OC3=C2C(=O)CC(C)(C)C3)c1C (configuration not stated)	PNC assembly inh inconclusive
CCOC(Cn1c(SCc2cc(C(C)=O)ccc2OC)nc2ccccc2c1=O)OCC	ALDH1A1 inh inconclusive (no result: HPGD block)
Cc1c[n+](C)ccc1CC1C([N+](=O)[O-])=C[N-]c2ncnn21 (configuration not stated)	none (no result: HPGD block, PNC assembly inh)
CCCOC(=O)c1c(NC(=O)CCCn2nc([N+](=O)[O-])c(Cl)c2C)sc(C(=O)OC)c1C	none
CCC1S/C(=N/C(=O)NC2CCCCC2)NC1=O (configuration not stated)	none
O=C(c1cc(C(F)(F)F)cc(C(F)(F)F)c1)N1CCC2(CCCN(c3ccccc3)C2)CC1	none (no result: PNC assembly inh)
CSc1nc(-c2ccccc2)nn1C(=O)c1ccc(C)cc1	ALDH1A1 inh inconclusive, PNC assembly inh inconclusive
O=C(CSc1nc2nn(-c3ccccc3)c(=O)c-2c2n1CCCCC2)NCCCc1ccccc1	none (no result: HPGD block, PNC assembly inh)
O=C(COC(=O)CN1C(=O)c2ccccc2C1=O)Nc1ccc(S(=O)(=O)N2CCCC2)cc1	ALDH1A1 inh inconclusive
CNC(=O)CSc1nnc(-c2ccc(S(=O)(=O)N3CCCC3)cc2)n1-c1cccc(C)c1C	HPGD block inconclusive
COc1ccc(NC(C)=O)cc1S(=O)(=O)N1CCN(C/C=C/c2ccccc2)CC1	none (no result: HPGD block, PNC assembly inh)
Cc1ccccc1OCC(=O)Nc1nc2ccccc2[nH]1	none (no result: HPGD block, PNC assembly inh)
COc1ccc(OCc2cccc(C(=O)O)c2)cc1	none
COc1ccc(NC(=O)COC(=O)/C=C/c2cnc3ccccc3n2)cc1	none (no result: HPGD block, PNC assembly inh)
CNS(=O)(=O)c1ccc(NC(=O)c2ccccn2)cc1	none
CNc1ncc(C(=O)c2ccc(Br)cc2)s1	none (no result: HPGD block, PNC assembly inh)
Cc1ccc(/C=N/N2CCN(c3ccc(Cl)cc3)CC2)o1	none
CCC1Oc2ccc(C)cc2N(CC(=O)N(Cc2ccc(C)o2)C2CC(C)(C)NC(C)(C)C2)C1=O (configuration not stated)	none
O=C1c2cccc3cccc(c23)C(=O)N1/N=C/c1ccc(O)cc1O	PNC assembly inh inconclusive
Cc1onc(-c2cccc(Cl)c2Cl)c1C(=O)O/N=C(\N)c1ccc([N+](=O)[O-])o1	ALDH1A1 inh 5µM (no result: HPGD block, PNC assembly inh)
CCCc1nc(SCC(=O)N2CCC(Cc3ccccc3)CC2)c2c(=O)n(C)c(=O)n(C)c2n1	ALDH1A1 inh 17.8µM, PNC assembly inh inconclusive
NC(=O)N1OCC2COc3ccc4ccccc4c3C21 (configuration not stated)	none
CCc1ccc(NC(=O)C(C)OC(=O)c2cccc(S(=O)(=O)N3CCc4ccccc4C3)c2)cc1 (configuration not stated)	none
CC(=O)O[C@@H]1C(CO[Si](C)(C)C(C)(C)C)=C(Br)C(=O)[C@@H]2O[C@]12C	HPGD block inconclusive (no result: PNC assembly inh)
Cc1ccc(C(=O)N/C(=C\c2ccc(-c3ccc([N+](=O)[O-])cc3)o2)C(=O)NC2CCS(=O)(=O)C2)cc1 (configuration not stated)	PNC assembly inh inconclusive
O=C(Cc1ccccc1)NNC(=O)Nc1ccc(Cl)c(Cl)c1	none
COc1ccc(-c2csc(NC(=O)COc3ccc(N(C)S(=O)(=O)c4ccc(C)cc4)cc3)n2)cc1	none
CCOc1cc2c3c(c1)C1(OCCO1)C(=O)N3C(C)(C)CC2C (configuration not stated)	ALDH1A1 inh inconclusive
Cc1cc(NC(=O)CCOc2ccc(F)cc2)no1	ALDH1A1 inh 0.708µM (no result: HPGD block, PNC assembly inh)
CC(C)c1cc(NC(=O)CCl)on1	ALDH1A1 inh 1.58µM (no result: HPGD block, PNC assembly inh)
O=S(=O)(NNc1ccc(Cl)nn1)c1ccc(F)cc1	ALDH1A1 inh 28µM, HPGD block 3.5µM, PNC assembly inh -88
CCCc1noc2c1/C(=N\O)CC(CC(C)SCC)C2 (configuration not stated)	ALDH1A1 inh inconclusive, HPGD block 8.9µM, PNC assembly inh inconclusive
COC(=O)c1ccc(OC(=O)CS(=O)c2ccccc2[N+](=O)[O-])cc1 (configuration not stated)	none (no result: HPGD block, PNC assembly inh)
Cc1cc(C(=O)COC(=O)C2=COCCO2)c(C)n1-c1ccc2c(c1)OCO2	ALDH1A1 inh 15.8µM, HPGD block 15.8µM
COc1ccc(C(C#N)N2CCCCC2)cc1OC (configuration not stated)	ALDH1A1 inh inconclusive
Cc1ccc(CCNC(=O)C2CCCN(S(=O)(=O)c3cccc4nsnc34)C2)cc1 (configuration not stated)	PNC assembly inh inconclusive
Cc1ccc(NC(=S)NNC(=S)NCc2ccccc2)cc1	ALDH1A1 inh 0.63µM
O=[N+]([O-])c1cnc2ccccc2c1	ALDH1A1 inh 10µM
COc1cc(/C=C/C(=O)OCC(=O)Nc2ccc(S(=O)(=O)N3CCCC3)cc2)ccc1O	ALDH1A1 inh inconclusive, HPGD block inconclusive
CCN(CC(=O)NCc1cccs1)c1ccc(S(=O)(=O)N2CCOCC2)cn1	ALDH1A1 inh inconclusive
O=C(CCNS(=O)(=O)c1cccc2nonc12)NC1CCCc2ccccc21 (configuration not stated)	ALDH1A1 inh 14µM, PNC assembly inh inconclusive
Cc1[nH]cnc1CSCc1ccc(F)cc1	PNC assembly inh inconclusive
OC[C@H]1O[C@@H]2O[C@H]3[C@H](O)[C@@H](O)[C@@H](O[C@H]4[C@H](O)[C@@H](O)[C@@H](O[C@H]5[C@H](O)[C@@H](O)[C@@H](O[C@H]6[C@H](O)[C@@H](O)[C@@H](O[C@H]7[C@H](O)[C@@H](O)[C@@H](O[C@H]8[C@H](O)[C@@H](O)[C@@H](O[C@H]1[C@H](O)[C@H]2O)O[C@@H]8CO)O[C@@H]7CO)O[C@@H]6CO)O[C@@H]5CO)O[C@@H]4CO)O[C@@H]3CO	ALDH1A1 inh inconclusive (no result: PNC assembly inh)
CC1CCOC(c2coc3ccccc3c2=O)O1 (configuration not stated)	ALDH1A1 inh 20µM
O=C(CN1C(=O)C2C3CCC(C3)C2C1=O)N1CCN(Cc2ccccc2)CC1 (configuration not stated)	none (no result: HPGD block, PNC assembly inh)
O=C(O)C1C2C=CC(O2)C1C(=O)Nc1ccccc1C(F)(F)F (configuration not stated)	ALDH1A1 inh 14.1µM

Screening results (PubChem)
